Bioassay records as filed in PubChem BioAssay.
NadD inh – blocks S. aureus nicotinate mononucleotide adenylyltransferase | purified NadD enzyme, colorimetric absorbance read-out | inhibition, % at 20 µM | hit rate 0.78% among 360,000; in the data active = inhibition above about 26%
SMARCA2 activ – SMARCA2 function activation, primary screen; MG213 cells, MMTV-luciferase reporter, dexamethasone, overnight; activation, % at 9.1 µM; hit rate 1% among 370,000; AID 652017; in the data active = activation above about 7.8%;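 note: 0% = vehicle wells and 100% = reference activator wells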
esBAF inh – inhibitors of esBAF chromatin remodeling in mouse ES cells; Bmi1-luciferase knock-in reporter, 24 h; 100% = twice the neutral-well signal; reporter increase, % at 12.5 µM; hit rate 2% among 350,000; AID 602393; in the data active = activation above about 40%;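 note: 0% = median of the plate's neutral control wells and 100% = double that signal; a rise in the Bmi1 reporter signal indicates esBAF inhibition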
NR3A LBD binder – NR3A (human) ligand-binding domain modulation; NR3A LBD differential scanning fluorimetry, Tm shift; 0% = protein alone, 100% = glycine-bound protein; Tm shift relative to glycine control, % at 25 µM; hit rate 2.5% among 340,000; AID 1259313;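 active = melting temperature shift of at least 10% of the positive control shift, at one fixed dose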
Vif inh – blocks HIV Vif function; inhibition, % at 7.49 µM; AID 602346; HEK293T cells, Vif self-association by quenched fluorescence, imaging, 24 h; hit rate 0.35% among 340,000; in the data active = inhibition above about 50%, passing the limit was not always enough
SKN-1 block – blocks SKN-1 activity in C. elegans; C. elegans VP596 Pgst-4::GFP/RFP ratio, acrylamide-induced, 24 h; inhibition, % at 21.8 µM; hit rate 0.49% among 360,000; AID 624304;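 active = interference check ratio from 0.5 to 1.5 plus GFP to RFP signal ratio inhibition reaching or exceeding a fixed threshold, cut at about 30% in these data, passing the limit was not always enough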
Numbers without * were called inactive. The list is not random: actives were taken first. Their share in the collection is about 5.2%.

`Cc1ccc2c(Cl)c(C(=O)Nc3cc(C)on3)sc2c1` gave NadD inh 5.1, SMARCA2 activ 2.9, esBAF inh 60.3*, NR3A LBD binder -0.8, Vif inh -14.0 and SKN-1 block 15.2.
Screening CCCN1C(=O)SC(CC(=O)Nc2ccccc2)C1=O (stereo not given) returned NadD inh -2.5, SMARCA2 activ -1.3, esBAF inh 2.3, NR3A LBD binder 0.1, Vif inh 8.4 and SKN-1 block -4.7.
Screening CC#CC(=O)N1CCCC(Cc2cccc(OC)c2)(C(=O)OCC)C1 (stereo not given) returned NadD inh 5.2, SMARCA2 activ 4.0, esBAF inh 58.8*, NR3A LBD binder -2.0, Vif inh -4.6 and SKN-1 block -0.2.
`Cc1cc(/C=C2/SC(=S)N(c3ccc([N+](=O)[O-])cc3)C2=O)c(C)n1-c1cccnc1` gave NadD inh 17.1, SMARCA2 activ -5.7, NR3A LBD binder 0.5, Vif inh 4.7 and SKN-1 block -16.0.
`Fc1ccc(CNC(=S)Nc2cccc(C(F)(F)F)c2)cc1` gave NadD inh 0.9, SMARCA2 activ 2.3, NR3A LBD binder 7.0, Vif inh -3.7 and SKN-1 block -10.2.
N#CCc1ccc(NC(=O)Nc2cccc(Cl)c2)cc1 was read as NadD inh -11.9, SMARCA2 activ 5.0, esBAF inh -0.2, NR3A LBD binder 25.6*, Vif inh -14.0 and SKN-1 block -6.1.
COc1ccc(-c2cc(C(=O)N3CCCC(C(F)(F)F)C3)c3ccccc3n2)cc1OC (stereo not given) was read as NadD inh 2.1, SMARCA2 activ -0.5, esBAF inh 2.2, NR3A LBD binder 18.1*, Vif inh -15.1 and SKN-1 block 14.7.
Screening Cc1ccc(S(=O)(=O)N(C)C[C@@H]2Oc3ccc(NS(=O)(=O)c4c(C)noc4C)cc3CC(=O)N([C@@H](C)CO)C[C@@H]2C)cc1 returned esBAF inh -0.8.
`O=C(Nc1nccs1)c1ccc(Cl)s1` gave NadD inh 2.3, SMARCA2 activ 2.4, esBAF inh 52.0*, NR3A LBD binder 2.2, Vif inh 1.2 and SKN-1 block -0.6.
Cc1ccc(NCC(=O)N/N=C/c2c[nH]c3ccccc23)cc1 was read as NadD inh 7.3, SMARCA2 activ -4.3, NR3A LBD binder 24.0*, Vif inh 0.6 and SKN-1 block 11.0.
Cc1ccc(C2=NOC(C)(c3nnc(-c4ccncc4)o3)C2)cc1 (stereo not given) was read as NadD inh 1.0, SMARCA2 activ 0.5, esBAF inh 5.3, NR3A LBD binder 1.4, Vif inh 135.0* and SKN-1 block 31.5.
Screening COc1ccc(C(=O)/C(C#N)=N/Nc2cccc([N+](=O)[O-])c2)cc1 returned NadD inh 9.3, SMARCA2 activ -1.9, esBAF inh -18.5, NR3A LBD binder 10.1*, Vif inh -13.1 and SKN-1 block -1.9.
For CC(C)(C)OC(=O)N1CCN(C(=O)Nc2ccc3c(c2)OCCO3)CC1 the results were NadD inh 2.2, SMARCA2 activ -1.2, esBAF inh 47.8*, NR3A LBD binder 0.2, Vif inh -3.8 and SKN-1 block -12.7.
C[C@@H]1CCCCO[C@@H](CN(C)C(=O)c2ccccc2)[C@H](C)CN([C@@H](C)CO)C(=O)c2cc(NC(=O)Nc3ccccc3)ccc2O1 was read as esBAF inh -2.2.
For CC(C)C(NC(=O)OCc1ccccc1)C(=O)OCC(=O)N1CCCCC1 (stereo not given) the results were NadD inh 1.0, SMARCA2 activ 4.6, esBAF inh 71.9*, NR3A LBD binder -0.4, Vif inh 11.0 and SKN-1 block 4.4.
For CCC(=O)Nc1ccc2c(c1)C(=O)N(C)[C@@H]1CC[C@@H](CC(=O)N3CCCCC3)O[C@@H]1CO2 the results were esBAF inh -2.5.
CCn1c2ccccc2c2nnc(SCC(=O)NC(CC(C)C)C(=O)OC)nc21 (stereo not given) was read as NadD inh -2.3, SMARCA2 activ 7.8*, esBAF inh 0.6, NR3A LBD binder -1.7, Vif inh -18.5 and SKN-1 block -16.6.
For Cc1nc(NC(=S)NC(=O)c2ccccc2)sc1C the results were NadD inh -2.3, SMARCA2 activ 6.0, esBAF inh 44.8*, NR3A LBD binder 1.1, Vif inh 1.7 and SKN-1 block -5.7.
O=C(CSc1nc2ccccc2s1)NNC(=S)Nc1ccc(Br)cc1 was read as NadD inh 4.0, SMARCA2 activ 0.2, esBAF inh 2.7, NR3A LBD binder 27.2* and SKN-1 block 8.6.
`COc1ccc(NC(=O)Nc2ccc3c(c2)[C@H]2C[C@@H](CC(=O)NCc4ccccc4F)O[C@@H](CO)[C@H]2O3)cc1` gave esBAF inh -1.3.
For CCCNC(=O)N(C)C[C@H]1Oc2cc(C#CC(C)C)ccc2S(=O)(=O)N([C@@H](C)CO)C[C@@H]1C the results were esBAF inh 7.4.
CCCC(=O)Nc1ccc2c(c1)C(=O)N(C)C[C@H](OC)[C@H](C)CN(Cc1ccncc1)[C@@H](C)CO2 was read as esBAF inh -1.1.
`CCS(=O)(=O)Nc1ccc2c(c1)C(=O)N(C)C[C@@H](OC)[C@H](C)CN(C(=O)CN(C)C)[C@@H](C)CO2` gave esBAF inh 0.7.
Screening C[C@@H]1CCCCO[C@H](CN(C)C(=O)CCC(F)(F)F)[C@H](C)CN([C@H](C)CO)C(=O)c2cc(NS(=O)(=O)c3cn(C)cn3)ccc2O1 returned esBAF inh -4.3.
`c1ccc2sc(Nc3nc4cc5c(cc4s3)OCO5)nc2c1` gave NadD inh 16.4, SMARCA2 activ 5.6, esBAF inh 68.6*, NR3A LBD binder 8.2, Vif inh 7.3 and SKN-1 block 3.4.
Screening CC(C)(C)c1ccc(C(=O)N/N=C/c2cccc(Cl)c2)cc1 returned NadD inh 5.8, SMARCA2 activ 5.8, esBAF inh 53.9*, NR3A LBD binder -7.1, Vif inh -2.4 and SKN-1 block -14.1.
COc1ccccc1C(=O)COC(=O)c1ccccc1O was read as NadD inh 0.7, SMARCA2 activ 4.4, esBAF inh inconclusive, NR3A LBD binder 0.9, Vif inh -5.0 and SKN-1 block 5.3.
O=C(NC1=NCCS1)c1ccc(Cl)cc1 was read as NadD inh -4.3, SMARCA2 activ 0.6, esBAF inh 43.8*, NR3A LBD binder -2.5, Vif inh -2.6 and SKN-1 block -8.8.
For CC(=O)Nc1ccc(S(=O)(=O)Nc2nc3ccccc3nc2Nc2ccc(O)c(C(=O)O)c2)cc1 the results were NadD inh -6.6, SMARCA2 activ -1.9, esBAF inh 5.1, NR3A LBD binder 8.0, Vif inh -6.5 and SKN-1 block -2.5.
Screening C[C@@H]1CN([C@@H](C)CO)C(=O)c2cccc(NC(=O)Nc3ccc4c(c3)OCO4)c2O[C@@H]1CN(C)S(C)(=O)=O returned esBAF inh 4.0.
For CCn1c(CC(=O)Nc2ccccc2F)nnc1SCC(=O)Nc1nnc(C)s1 the results were NadD inh -6.4, SMARCA2 activ 0.1, esBAF inh -4.1, NR3A LBD binder 7.1, Vif inh 28.2 and SKN-1 block -0.6.
Screening Cc1cccc(NC(=O)c2ccc3c(c2)OCCO3)c1C returned NadD inh 2.4, SMARCA2 activ 4.4, esBAF inh 54.7*, NR3A LBD binder -0.4, Vif inh 19.6 and SKN-1 block -15.7.
